# Experimental data taken from PubChem BioAssay (Tox21).
# Values joined by “and” are separate entries in the source; they are usually repeats but may differ in a detail not shown here. Identical values can stand only once. Records with an inconclusive call do not appear. The source holds several records for some structures; these can differ, active in one and inactive in another. Active and inactive are the calls of the source. Unless noted, the call rests on the fitted dose curve; in most records, active means well fitted curve in the direction sought with a large enough effect in the repeat runs; inconclusive means weak or mixed curves; inactive means no such curve, though single readings can be large; an effect the other way counts as inactive or inconclusive.
# System: not listed separately
# Test: qHTS assay to identify small molecule antagonists of the peroxisome proliferator-activated receptor delta (PPARd) signaling pathway - cell viability counter screen (AID 743213); further: nearly all actives have a fitted effect of over 50% in size
# Conditions: PPARd-bla HEK293H viability, CellTiter-Glo luminescence, 17 h; series mostly up to 62 µM; viability change, negative = cytotoxic: at the top concentration
# How it was run: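 Agonist-stimulated (L165041, 300 nM final) HEK293H PPARd UAS-bla cells are exposed to compounds for 17 h at 37 C, and ATP-based luminescence (CellTiter-Glo) from the same wells reports cytotoxicity.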
# On the % scale 0 is the no-effect control and ±100 the full control effect; potency means the concentration at half of the fitted maximal effect.
Compound,Potency,"viability change, negative = cytotoxic"
C[C@H]1O[C@@H](O[C@H]2[C@@H](O)C[C@H](O[C@H]3[C@@H](O)C[C@H](O[C@H]4CC[C@@]5(C)[C@H](CC[C@@H]6[C@@H]5C[C@@H](O)[C@]5(C)[C@@H](C7=CC(=O)OC7)CC[C@]65O)C4)O[C@@H]3C)O[C@@H]2C)C[C@H](O)[C@@H]1O,24.6 nM (active) and 13.6 nM (active),
CNCC[C@H](Oc1cccc2ccccc12)c1cccs1,5.31 µM (active),
CCCCOC(=O)C(C)CC (centres undefined),49 µM (active),
Cc1oc(-c2ccccc2)nc1CCOc1ccc(C[C@H](Nc2ccccc2C(=O)c2ccccc2)C(=O)O)cc1,21.9 µM (active),
O=C(O)CCn1c2c(c3ccccc31)C[C@H](NS(=O)(=O)c1ccc(F)cc1)CC2,,18.8% (inactive)
CCOC(=O)C1=C(C)NC(C)=C(C(=O)OCC)C1c1ccccc1/C=C/C(=O)OC(C)(C)C,18.8 µM (active),
CNC(=S)NN,11 µM (active),
C[C@@]12C(=O)OC(=O)[C@]1(C)C1CCC2O1,8.41 µM (active),
Cc1ccc(-n2[nH]c(C)c(N=Nc3cccc(-c4cccc(C(=O)O)c4)c3O)c2=O)cc1C,,-8.37% (inactive)
CCCCCCCOC(=O)c1ccc(O)cc1,inactive and 34.7 µM (active),
CC(C)(C)C1=CC(=O)C=C(C(C)(C)C)C1=O,,9.88% (inactive)

# Molecular target: Peroxisome proliferator-activated receptor delta (Homo sapiens) (UniProt Q03181)
# Sequence (Q03181 whole entry, looked up): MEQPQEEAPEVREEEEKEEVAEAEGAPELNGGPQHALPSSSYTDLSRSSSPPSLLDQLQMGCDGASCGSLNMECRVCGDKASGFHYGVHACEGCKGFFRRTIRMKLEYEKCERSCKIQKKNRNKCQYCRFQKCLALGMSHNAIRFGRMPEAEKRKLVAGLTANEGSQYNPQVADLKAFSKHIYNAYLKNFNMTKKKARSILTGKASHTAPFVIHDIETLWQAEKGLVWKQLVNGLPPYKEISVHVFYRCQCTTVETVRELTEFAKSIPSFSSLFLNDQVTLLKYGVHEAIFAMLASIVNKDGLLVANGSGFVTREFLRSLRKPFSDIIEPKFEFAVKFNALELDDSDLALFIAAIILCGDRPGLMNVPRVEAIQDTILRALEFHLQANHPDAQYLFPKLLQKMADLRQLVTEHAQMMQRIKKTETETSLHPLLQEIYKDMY
# Test: qHTS assay to identify small molecule antagonists of the peroxisome proliferator-activated receptor delta (PPARd) signaling pathway (AID 743215; active means well fitted inhibition curve with a large enough effect in the signal ratio in the repeat runs, not every such curve was filed as active; the % refers to the signal ratio)
# Conditions: HEK293H PPARd-UAS-bla, beta-lactamase FRET ratio, antagonist, 17 h; series mostly up to 62 µM; ratio activity, negative = inhibition: at the top concentration
# How it was run: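 Cells: HEK293H with a UAS-driven beta-lactamase reporter responsive to PPARd. Compounds were co-added with L165041 (300 nM, final) and incubated 17 h at 37 C before a 2 h room-temperature FRET substrate step and fluorescence reading.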
Compound,"ratio activity, negative = inhibition",Potency
Cc1ccc(CCn2c3c(c4cc(Cl)ccc42)CN(C)CC3)cn1,-10.4% (inactive),
CCN1CCN(c2cc(-c3ccc(F)cc3)c3c(n2)CCCCCC3)CC1,-1.28% [at 28.9 µM] (inactive),
NC(=O)c1nc(-c2cccc(-c3cc(F)ccc3OCC(F)(F)C(F)(F)F)c2)n[nH]1,,54.9 µM (active)

# System: not listed separately
# Test: qHTS assay to identify small molecule agonists of the farnesoid-X-receptor (FXR) signaling pathway - cell viability counter screen (AID 743218); further: nearly all actives have a fitted effect of over 45% in size
# Conditions: FXR-bla HEK293T viability, CellTiter-Glo luminescence, 16 h; series mostly up to 62.6 µM; viability change, negative = cytotoxic: at the top concentration
# How it was run: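 Cells were seeded, left 5 h at 37 C and 5% CO2, then dosed with compound in DMSO for 16 h. After the beta-lactamase FRET read, CellTiter-Glo was added and luminescence measured 30 min later.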
Compound,Potency,"viability change, negative = cytotoxic"
C[C@H]1O[C@@H](O[C@H]2[C@@H](O)C[C@H](O[C@H]3[C@@H](O)C[C@H](O[C@H]4CC[C@@]5(C)[C@H](CC[C@@H]6[C@@H]5C[C@@H](O)[C@]5(C)[C@@H](C7=CC(=O)OC7)CC[C@]65O)C4)O[C@@H]3C)O[C@@H]2C)C[C@H](O)[C@@H]1O,24.6 nM (active) and 12.2 nM (active),
CNCC[C@H](Oc1cccc2ccccc12)c1cccs1,6.68 µM (active),
CCCCOC(=O)C(C)CC (centres undefined),,-22.4% (inactive)
CCO[Si](CCCSSSSCCC[Si](OCC)(OCC)OCC)(OCC)OCC,,-25.4% (inactive)
C=CC(=C)CCC=C(C)C,,-28.2% (inactive)
Clc1ccc(C(Cn2ccnc2)OCc2c(Cl)cccc2Cl)c(Cl)c1 (centres undefined),21.1 µM (active),
CCN1CCN(c2cc(-c3ccc(F)cc3)c3c(n2)CCCCCC3)CC1,,-11.8% [at 29.1 µM] (inactive)
Cc1oc(-c2ccccc2)nc1CCOc1ccc(C[C@H](Nc2ccccc2C(=O)c2ccccc2)C(=O)O)cc1,34.7 µM (active),
COc1ccc2sc(C(=O)Nc3nnn[nH]3)c(OC(C)C)c2c1,,1.22% (inactive)
CC1CCCNC1 (centres undefined),,-2.32% (inactive)
N#CSCSc1nc2ccccc2s1,,-19.5% (inactive)
O=C(O)CCn1c2c(c3ccccc31)C[C@H](NS(=O)(=O)c1ccc(F)cc1)CC2,,2.93% (inactive)
C[n+]1c2cc(N)ccc2cc2ccc(N)cc21 (tested in a mixture with another compound),15 µM (active),
O=C1NCCN1CCN1CCC(c2cn(-c3ccc(F)cc3)c3ccc(Cl)cc23)CC1,23.7 µM (active),
CCC(=O)OCCc1ccccc1,,-26% (inactive)
CCOC(=O)C1=C(C)NC(C)=C(C(=O)OCC)C1c1ccccc1/C=C/C(=O)OC(C)(C)C,23.7 µM (active),
Clc1ccccc1CN1CCc2sccc2C1,,3.73% (inactive)
CNC(=S)NN,,-3.14% (inactive)
C[C@@]12C(=O)OC(=O)[C@]1(C)C1CCC2O1,11.9 µM (active),
Cc1c(-c2ccc(O)cc2)n(Cc2ccc(OCCN3CCCCCC3)cc2)c2ccc(O)cc12,29.8 µM (active),
COc1ccccc1OCCNCC(O)COc1cccc2[nH]c3ccccc3c12 (centres undefined),26.6 µM (active),
c1ccc(Sc2ccccc2)cc1,,-18.7% (inactive)
CC(C)(c1cc(Br)c(O)c(Br)c1)c1cc(Br)c(O)c(Br)c1,,-36.5% (inactive)
CN(C)c1ccc(N=NS(=O)(=O)O)cc1,,-19.7% (inactive)
CCCCCCCOC(=O)c1ccc(O)cc1,,-5.21% (inactive)
CC(C)c1cccc(C(C)C)c1N1C(=O)c2ccc(O)cc2C1=O,,-15% (inactive)
COC(=O)NCCC[Si](OC)(OC)OC,,3.16% (inactive)

# Molecular target: Bile acid receptor (Homo sapiens) (UniProt Q96RI1)
# Sequence (Q96RI1 whole entry, looked up): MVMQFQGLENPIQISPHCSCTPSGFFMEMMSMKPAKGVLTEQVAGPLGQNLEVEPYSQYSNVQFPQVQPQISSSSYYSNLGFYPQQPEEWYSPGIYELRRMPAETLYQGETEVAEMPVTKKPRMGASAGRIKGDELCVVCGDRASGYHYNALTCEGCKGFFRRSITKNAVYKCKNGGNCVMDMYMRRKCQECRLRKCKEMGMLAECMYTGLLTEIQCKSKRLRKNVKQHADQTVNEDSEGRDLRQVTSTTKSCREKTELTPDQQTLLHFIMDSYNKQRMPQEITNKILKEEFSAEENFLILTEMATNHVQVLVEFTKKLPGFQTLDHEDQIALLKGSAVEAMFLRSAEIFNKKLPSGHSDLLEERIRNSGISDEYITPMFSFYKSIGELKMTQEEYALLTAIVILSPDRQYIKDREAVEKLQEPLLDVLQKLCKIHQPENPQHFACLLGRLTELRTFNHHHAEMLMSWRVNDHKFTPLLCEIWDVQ
# Test: qHTS assay to identify small molecule agonists of the farnesoid-X-receptor (FXR) signaling pathway (AID 743220; active means well fitted activation curve with a large enough effect in the signal ratio in the repeat runs, not every such curve was filed as active; the % refers to the signal ratio)
# Conditions: HEK293T FXR-UAS-bla, beta-lactamase FRET ratio, 16 h; series mostly up to 62.6 µM; activation: at the top concentration
# How it was run: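 FXR-UAS-bla HEK 293T cells carrying a UAS-driven beta-lactamase reporter were plated for 5 h at 37C/5% CO2, then exposed to DMSO-dissolved Tox21 10K compounds for 16 h at 37C. A LiveBLAzer B/G FRET substrate was loaded for 2 h at room temperature before fluorescence reading.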
Compound,activation,Potency
C[C@H]1O[C@@H](O[C@H]2[C@@H](O)C[C@H](O[C@H]3[C@@H](O)C[C@H](O[C@H]4CC[C@@]5(C)[C@H](CC[C@@H]6[C@@H]5C[C@@H](O)[C@]5(C)[C@@H](C7=CC(=O)OC7)CC[C@]65O)C4)O[C@@H]3C)O[C@@H]2C)C[C@H](O)[C@@H]1O,-10.9% (inactive),
Cc1ccc(CCn2c3c(c4cc(Cl)ccc42)CN(C)CC3)cn1,-0.693% (inactive),
Clc1ccc(C(Cn2ccnc2)OCc2c(Cl)cccc2Cl)c(Cl)c1 (centres undefined),,10.6 µM (active)
COc1ccc2sc(C(=O)Nc3nnn[nH]3)c(OC(C)C)c2c1,-0.869% (inactive),
Cc1c(C)n(Cc2ccccc2)c2ccc(C(=O)OCCN(C)C)cc12,-2.84% (inactive),
CCOC(=O)C1=C(C)NC(C)=C(C(=O)OCC)C1c1ccccc1/C=C/C(=O)OC(C)(C)C,,33.5 µM (active)
COc1ccccc1OCCNCC(O)COc1cccc2[nH]c3ccccc3c12 (centres undefined),0.679% (inactive),
CC(C)(c1cc(Br)c(O)c(Br)c1)c1cc(Br)c(O)c(Br)c1,,inactive
